Several values for one entry are separate records, joined by “and”; a condition that tells them apart may be missing. Equal entries are not always repeated. The source holds several records for some structures; these can differ, active in one and inactive in another. Activity calls are given as the source filed them. The calls were made as follows: active = hit-call score of the fitted dose curve at least 0.9, where 1 is the maximum; inactive = score below 0.9.
Experiments:
[1] = read-out: Vascular cell adhesion molecule 1 (VCAM1), VCAM1 (gene 7412); test: BSK_IMphg_VCAM1: BioMAP Diversity Plus: IMphg Assay for Vascular cell adhesion molecule 1 (VCAM1) Biomarker Activity (AID 2284286); details: primary human endothelial cells with macrophages
Procedure, shortened: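 Human venular endothelial cells co-cultured with macrophages; VCAM-1 quantified by ELISA 24 h after dosing, fitted in the positive direction against DMSO. Cytotoxicity was checked in parallel cultures by SRB total-protein staining (0.1% SRB after 10% TCA fixation, 560 nm).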

[2] = read-out: Intercellular Adhesion Molecule 1 (ICAM1), ICAM1 (gene 3383); test: BSK_hDFCGF_ICAM1: BioMAP Diversity Plus: hDFCGF Assay for Intercellular Adhesion Molecule 1 (ICAM1) Biomarker Activity (AID 2284287); details: primary human foreskin fibroblasts
Procedure, shortened: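 Primary human foreskin fibroblasts (hDFCGF system) dosed with chemical; ICAM-1 quantified by ELISA at 24 h relative to DMSO. Parallel SRB total-protein staining to assess overt cytotoxicity.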

[3] = read-out: E-selectin (Homo sapiens) (UniProt P16581); test: BSK_IMphg_ESelectin: BioMAP Diversity Plus: IMphg Assay for Eselectin Biomarker Activity (AID 2284291); details: primary human endothelial cells with macrophages
Procedure, shortened: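 Human venular endothelial cell–macrophage co-culture, E-selectin measured by ELISA 24 h after chemical dosing. Signal fitted in the positive direction against DMSO as negative control and baseline.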

[4] = BSK_IMphg_SRB: Viability Assessment in the BioMAP Diversity Plus: IMphg Assay (AID 2284292); details: primary human endothelial cells with macrophages;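 also: measured one day after compound addition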
Procedure, shortened: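 Human venular endothelial cells with macrophages, 24 h after chemical dosing; total protein by 0.1% SRB staining after 10% TCA fixation, read at 560 nm. Positive-direction fitting versus DMSO baseline.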

[5] = read-out: Macrophage colony-stimulating factor (MCSF), CSF1 (gene 1435); test: BSK_IMphg_MCSF: BioMAP Diversity Plus: IMphg Assay for Macrophage colony-stimulating factor (MCSF) Biomarker Activity (AID 2284293); details: primary human endothelial cells with macrophages
Procedure, shortened: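 Co-culture of human venular endothelial cells and macrophages, 24 hours of chemical exposure. M-CSF quantified by ELISA, with parallel SRB total-protein staining for cytotoxicity; activity fitted relative to DMSO.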

[6] = read-out: Interleukin-10 (IL10), IL10 (gene 3586); test: BSK_IMphg_IL10: BioMAP Diversity Plus: IMphg Assay for Interleukin-10 (IL10) Biomarker Activity (AID 2284294); details: primary human endothelial cells with macrophages
Procedure, shortened: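 Human venular endothelial cells cocultured with macrophages, dosed 24 h; IL-10 measured by ELISA, activity relative to DMSO. Cytotoxicity assessed in parallel cultures by sulforhodamine B total-protein staining.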

[7] = read-out: Thrombomodulin, THBD (gene 7056); test: BSK_LPS_Thrombomodulin: BioMAP Diversity Plus: LPS Assay for Thrombomodulin Biomarker Activity (AID 2284296); details: primary human HUVEC with PBMC
Procedure, shortened: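 Human umbilical vein endothelial cells co-cultured with PBMC and stimulated with LPS; cell-surface thrombomodulin measured by ELISA 24 hours after compound. Gain or loss versus DMSO; cytotoxicity checked by SRB staining in parallel cultures.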

[8] = IUF_NPC2c_oligodendrocyte_migration_120hr: Leibniz Research Institute for Environmental Medicine (IUF) 120-hour Neural Progenitor Cell Migration Assay for Oligodendrocyte Migration (NPC2c) (AID 2284297)
Procedure, shortened: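 Human fetal neural progenitor spheres (0.3 mm) are plated on poly-D-lysine/laminin in N2 differentiation medium and exposed for 120 h, with half-medium renewal at day 3. Oligodendrocyte (O4+) migration distance comes from ICC imaging, normalised to radial glia migration.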

[9] = IUF_NPC2a_radial_glia_migration_120hr: Leibniz Research Institute for Environmental Medicine (IUF) 120-hour Neural Progenitor Cell Migration Assay for Radial Glia Migration (NPC2a) (AID 2284298)
Procedure: IUF_NPC2-5 is a cell-based, multiplexed assay that uses hNPC, a human primary neural progenitor cells, with measurements taken at 72 or 120 hours after chemical dosing in a 96-well plate. Human neural progenitor cells (hNPC) are generated from human fetal brain cortex at gestational week (GW) 16-19. In the neural progenitor cell migration and differentiation assay (NPC2-5), hNPCs grown as spheres are plated on an extracellular matrix and migrate and differentiate out of the sphere core. The processes radial glia migration, neuronal and oligodendrocyte migration as well as neuronal differentiation, neuronal morphology and oligodendrocyte differentiation are studied using automated phase contrast imaging and automated fluorescence imaging in combination with high content image analysis. In parallel, the cell viability is assessed using an alamar blue viability assay and the cytotoxicity using a lactate dehydrogenase dependent membrane integrity assay.IUF_NPC2a_radial_glia_migration_120hr is one of 12 assay components measured from the IUF_NPC2-5 assay. The migration distance of radial glia at 120 hr is assessed in um from the edge of the sphere core to the edge of the migration area based on fluorescent images of Hoechst-positive nuclei. With the identification of each nucleus position around the sphere core, migration-related parameters can be calculated. First, a nuclei density distribution is calculated for which an algorithm determines relatively more and less dense nuclei areas. This calculation identifies the sphere core by the densest nuclei area in the image. The algorithm further assumes that nuclei density decreases from the sphere core to the periphery. When the nuclei density hits a pre-defined threshold, the outer boundaries of the migration area are determined and the sphere itself is mapped out in a polynomial bounding box. Derived from this box, the size of the migration area and the migration distance are calculated for each well.Data from the IUF_NPC2a_radial_glia_migration_120hr component was analyzed at the endpoint IUF_NPC2a_ radial_glia_migration_120hr in the positive analysis fitting direction relative to DMSO as the negative control and baseline of activity. Using a type of migration reporter, gain or loss-of-signal activity can be used to understand developmental effects.
Culture protocol: After the cell expansion period the cells are cultured for up to four weeks in which they are passaged every week as described in 3.6. Between one to three days after passaging spheres at a size of 0.3 mm are picked for the test method. For the assessment of neural progenitor cell migration and differentiation, the spheres are plated on poly-D-lysine/laminin coated 96-well flat bottom plates in differentiation medium (N2) to initiate migration and differentiation. Thereby one 0.3 mm big sphere is plated in the middle of a well. The differentiation medium consists of DMEM and Ham's F12 at a ratio of 3 to 1 supplemented with 1% N2 and 1% penicillin and streptomycin. Within 5 days NPCs radially migrate out of the sphere core and differentiate into radial glia cells (nestin positive), neurons (TUBB3 positive), oligodendrocytes (O4 positive) and astrocytes (GFAP positive). Cultivation during the test method is performed at 37C and 5% CO2 at a ph of 7.2-7.6.Exposure: 0.3 mm big hNPC are plated in the already prepared test conditions. Exposure starts at day 0 of differentiation and is continued over five days of differentiation until the experiment is terminated. Cells are fed with fresh medium at day 3 of differentiation. Therefore, half of the test condition solution (e.g. solvent control or compound dilution) is replaced by freshly prepared test condition solution.Test Method: Migration distance and cytotoxicity is determined after 72 hours based on brightfield images of each well. The assay is terminated by the assessment of cell viability and cytotoxicity as well as cell fixation after 120 h. […]

[10] = IUF_NPC2a_radial_glia_migration_72hr: Leibniz Research Institute for Environmental Medicine (IUF) 72-hour Neural Progenitor Cell Migration Assay for Radial Glia Migration (NPC2a) (AID 2284299)
Procedure, shortened: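 Human fetal cortex (GW 16-19) neural progenitor spheres, 0.3 mm, plated on poly-D-lysine/laminin in N2 differentiation medium with compound from day 0. Radial glia migration distance (um, sphere core edge to migration edge) measured manually in four directions on 72 h brightfield images; well mean used.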

Chain of E-selectin (Homo sapiens) (P16581 whole entry, looked up): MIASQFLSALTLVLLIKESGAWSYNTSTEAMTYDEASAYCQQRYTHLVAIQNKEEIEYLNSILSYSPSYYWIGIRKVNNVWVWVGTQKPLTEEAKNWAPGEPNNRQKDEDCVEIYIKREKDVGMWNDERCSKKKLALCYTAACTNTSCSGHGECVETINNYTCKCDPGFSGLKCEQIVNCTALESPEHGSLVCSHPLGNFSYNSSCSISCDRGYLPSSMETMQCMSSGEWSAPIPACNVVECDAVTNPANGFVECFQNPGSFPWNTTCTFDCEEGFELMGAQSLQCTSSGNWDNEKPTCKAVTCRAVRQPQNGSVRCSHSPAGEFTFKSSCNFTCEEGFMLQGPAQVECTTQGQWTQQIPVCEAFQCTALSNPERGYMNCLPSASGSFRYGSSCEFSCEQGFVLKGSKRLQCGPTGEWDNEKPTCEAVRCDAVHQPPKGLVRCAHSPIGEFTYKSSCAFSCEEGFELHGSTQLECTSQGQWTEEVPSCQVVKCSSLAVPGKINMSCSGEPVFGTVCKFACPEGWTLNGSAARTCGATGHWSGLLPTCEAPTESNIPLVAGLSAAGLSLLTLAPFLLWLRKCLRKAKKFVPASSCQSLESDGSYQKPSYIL

For `COC(=O)C(F)(F)C(F)(F)OC(F)(C(F)(F)F)C(F)(F)OC(F)=C(F)F` (stereo not given), the outcome [1] was “inactive”, the outcome [2] was “inactive” and the outcome [3] was “inactive”. For the same molecule, the outcome [4] was “inactive”, the outcome [5] was “inactive” and the outcome [6] was “inactive”. The outcome [7] was “inactive”.

In the case of `O=S(=O)(F)C(F)(F)C(F)(F)C(F)(F)C(F)(F)C(F)(F)C(F)(F)C(F)(F)C(F)(F)F`, the outcome [1] is reported as “inactive”, the outcome [2] is reported as “inactive” and the outcome [3] is reported as “inactive”. For the same molecule, the outcome [4] was “inactive”, the outcome [5] was “inactive” and the outcome [6] was “inactive”. For the same molecule, the outcome [7] was “inactive”.

In the case of `O=C(O)C(F)(OC(F)(F)C(F)(F)C(F)(F)F)C(F)(F)F` (stereo not given), the outcome [1] is reported as “inactive”, the outcome [2] is reported as “inactive” and the outcome [3] is reported as “inactive”. The outcome [4] was “inactive”, the AC50 [5] was 0.22 µM (active) and the outcome [5] was “inactive”. For the same molecule, the AC50 [6] was 673 nM (active) and 652 nM (active), the outcome [6] was “inactive” and the outcome [7] was “inactive”. The outcome [8] was “inactive”, the outcome [9] was “inactive” and the outcome [10] was “inactive”.

In the case of `COP(=O)(CCC(=O)NCO)OC`, the outcome [2] is reported as “inactive” and the outcome [7] is reported as “inactive”.

For `O=C(O)C(F)(F)OC(F)(F)C(F)(F)OC(F)(F)C(=O)O`, the outcome [1] was “inactive”, the outcome [2] was “inactive” and the outcome [3] was “inactive”. For the same molecule, the outcome [4] was “inactive”, the outcome [5] was “inactive” and the outcome [6] was “inactive”. The outcome [7] was “inactive”.

With `OCC(F)(F)OC(F)(F)C(F)(F)OC(F)(F)C(F)(F)OC(F)(F)CO` the outcome [1] was “inactive”, the AC50 [2] was 33.8 µM (active) and the outcome [2] was “inactive”. The AC50 [3] was 5.2 µM (active), the outcome [3] was “inactive” and the outcome [4] was “inactive”. For the same molecule, the AC50 [5] was 24.7 µM (active), the outcome [5] was “inactive” and the AC50 [6] was 30 µM (active). For the same molecule, the AC50 [7] was 4.54 µM (active) and the outcome [7] was “inactive”.

With `CO/N=C(/C(=O)OC)c1ccccc1COc1ccccc1C` the outcome [8] was “inactive”, the AC50 [9] was 22.9 µM (active) and the AC50 [10] was 21 µM (active).

For `CC(C)(C)c1ccccc1OP(=O)(Oc1ccccc1)Oc1ccccc1`, the outcome [8] was “inactive”, the AC50 [9] was 10 µM (active) and the outcome [10] was “inactive”.

In the case of `O=C(O)C(F)(F)OC(F)(F)C(F)(F)OC(F)(F)F`, the outcome [1] is reported as “inactive”, the outcome [2] is reported as “inactive” and the outcome [3] is reported as “inactive”. The outcome [4] was “inactive”, the outcome [5] was “inactive” and the outcome [6] was “inactive”. For the same molecule, the outcome [7] was “inactive”.

For `O=S1(=O)OCC2C(CO1)C1(Cl)C(Cl)=C(Cl)C2(Cl)C1(Cl)Cl` (stereo not given), the outcome [8] was “inactive”, the outcome [9] was “inactive” and the outcome [10] was “inactive”.

With `O=P(Oc1ccccc1)(Oc1ccccc1)Oc1ccccc1` the outcome [8] was “inactive”, the AC50 [9] was 11 µM (active) and the outcome [10] was “inactive”.

— PubChem BioAssay (EPA / NIEHS)
